# Source: the supplement of paper PMC6555819
# Assays:
# Test in all cases: PBM binding z-score (relative to random genomic background probes); higher = stronger binding; sequences stand for … in GC…GCGATTGACAGCGTAGAATGAAGG
# [1] = tested on: FXR:RXRa (NR concentration 270 nM, RXRa partner concentration 90 nM)
# Method in brief: (§1)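 The probes on custom Agilent 4×180K protein-binding microarrays were double-stranded, with 34-nt variable regions bearing direct-repeat seeds, single-nucleotide variants, half-site ablations and random human genomic background sequences. Incubation lasted 1 h with ligand-free nuclear receptor dimers in PBS pH 7.4, 2% milk, 0.02% Triton X-100, 1 mM DTT, 0.2 mg/mL BSA and 0.4 mg/ml salmon testes DNA. Antibodies against each partner (one per run) detected bound dimers, and fluorescence scans were regression-normalized. Binding z-scores take the random background probes as reference.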
# [2] = tested on: LXRa:RXRa (NR concentration 270 nM, RXRa partner concentration 90 nM)
# Method in brief: as §1
# [3] = tested on: LXRa homodimer (NR concentration 270 nM)
# Method in brief: as §1
# [4] = tested on: LXRb:RXRa (NR concentration 270 nM, RXRa partner concentration 90 nM)
# Method in brief: as §1
# [5] = tested on: LXRb homodimer (NR concentration 270 nM)
# Method in brief: as §1
# [6] = tested on: PPARa:RXRa (NR concentration 270 nM, RXRa partner concentration 90 nM)
# Method in brief: as §1
# [7] = tested on: PPARg:RXRa (NR concentration 180 nM, RXRa partner concentration 90 nM)
# Method in brief: as §1
# [8] = tested on: PPARg:RXRa 270nM:90nM, anti-RXR (NR concentration 270 nM, RXRa partner concentration 90 nM)
# Method in brief: as §1
# [9] = tested on: PPARg:RXRa 30nM:10nM, anti-RXR (NR concentration 30 nM, RXRa partner concentration 10 nM)
# Method in brief: as §1
# [10] = tested on: PPARg:RXRa 90nM:30nM, anti-RXR (NR concentration 90 nM, RXRa partner concentration 30 nM)
# Method in brief: as §1
# [11] = tested on: PPARg:RXRa DBDmut IVT, anti-RXR (DBD mutation: RXRa K156A/R161A, NR concentration 270 nM, RXRa partner concentration 90 nM)
# Method in brief: as §1
# [12] = tested on: PPARg:RXRa IVT, anti-PPARg (NR concentration 270 nM, RXRa partner concentration 90 nM)
# Method in brief: as §1
# [13] = tested on: PPARg DBDmut:RXRa IVT, anti-PPARg (DBD mutation: PPARg1 K132A/R137A, NR concentration 270 nM, RXRa partner concentration 90 nM)
# Method in brief: as §1
# [14] = tested on: PPARg DBDmut IVT, anti-PPARg (DBD mutation: PPARg1 K132A/R137A, NR concentration 270 nM)
# Method in brief: as §1
# [15] = tested on: PPARg homodimer (NR concentration 180 nM)
# Method in brief: as §1
# [16] = tested on: PXR:RXRa (NR concentration 270 nM, RXRa partner concentration 90 nM)
# Method in brief: as §1
# [17] = tested on: PXR homodimer (NR concentration 270 nM)
# Method in brief: as §1
# [18] = tested on: RARa:RXR (NR concentration 270 nM, RXRa partner concentration 90 nM)
# Method in brief: as §1
# [19] = tested on: RARa homodimer (NR concentration 270 nM)
# Method in brief: as §1
# [20] = tested on: RARb:RXRa (NR concentration 270 nM, RXRa partner concentration 90 nM)
# Method in brief: as §1
Sequence,PBM binding z-score [1],PBM binding z-score [2],PBM binding z-score [3],PBM binding z-score [4],PBM binding z-score [5],PBM binding z-score [6],PBM binding z-score [7],PBM binding z-score [8],PBM binding z-score [9],PBM binding z-score [10],PBM binding z-score [11],PBM binding z-score [12],PBM binding z-score [13],PBM binding z-score [14],PBM binding z-score [15],PBM binding z-score [16],PBM binding z-score [17],PBM binding z-score [18],PBM binding z-score [19],PBM binding z-score [20]
ACAGATAGGTGAGTGAAGGTAACTCAGCTGGACG,0.482,0.0886,-0.209,-0.39,-0.76,0.462,0.821,0.426,-0.17,0.325,1.53,1.14,0.306,-0.218,0.357,-0.303,-0.159,0.0919,-0.566,0.558
CGGCCAAGGTCATAGGAGGTCAGTGAAGACAGAT,7.73,7.58,4.26,6.03,0.344,5.82,5.92,5.6,2.38,4.77,2.94,4.46,-0.828,-0.774,4.97,6.76,3.6,5.88,1.82,5.29
ATCTCTAGGTAAAAGTTCGGTGAATCCCGAGGAT,0.161,0.141,0.132,0.00747,0.757,2.68,5.39,6.18,4.88,6.61,2.29,2.74,1.06,1.26,0.445,0.402,0.883,0.471,0.857,0.906
CCTACTGGGCTAAGGTCATTGATCAGTCAAAGCA,3.85,3.94,1.87,3.49,-0.0794,4.26,3.54,4.28,1.41,3.47,2.72,2.94,-0.43,-0.707,2.17,4.1,1.25,4.17,-0.024,3.5
CCTACTGGGCCATCAGGTCATTAATATCAACGTT,1.02,0.82,1.3,1.37,-0.00307,2.46,2.9,3.3,0.96,3.01,4.28,5.01,0.502,0.269,2.46,1.25,0.741,1.51,0.585,1.94
CTACCAAGGTGAACAAGGTCGTTGAATACTATTC,1.52,1.23,0.0934,1.87,-0.659,2.68,1.19,1.39,0.333,0.702,2.52,2.79,0.336,0.338,0.802,2.75,2.05,2.46,0.109,2.03
AGAATGAGGTTATACGTAGATCAGGCAAGAAAGT,1.83,1.82,-0.142,1.29,-0.0449,3.31,1.97,2.21,0.758,1.71,3.76,2.33,1.04,0.362,0.366,1.01,0.159,1.51,0.831,1.29
CGTCAAAGTTCCAGGTAACGTAACAGAAAGCAGC,-0.0989,-0.25,-0.161,0.0165,0.0494,0.154,0.501,0.0886,-0.125,0.0621,0.434,0.748,-0.578,0.351,0.169,0.0635,-0.218,0.268,0.632,0.351
ACTAGCAGGCCAAGTTTGGGTCAGTCAAACAAAG,0.028,-0.244,-0.318,-0.0247,-0.904,0.619,-0.396,-0.173,-0.835,-0.45,0.456,0.754,-0.643,-0.95,-0.103,0.0962,-0.463,0.649,-0.408,1.21
CAAACTAGGTCACGAAAGGTCTAAGTCGAATGAC,4.46,4.6,0.351,3.17,0.461,5.52,9.08,7.4,5.87,7.6,8.65,9.08,1.37,1.82,2.76,3.68,0.0383,3.59,0.679,4.39
AATACAGGGTCATCGTAGGCCATAGTACGCACAG,7.3,6.74,3.23,4.97,1.39,6.02,6.89,6.05,2.98,4.83,3,4.39,3,2.05,3.8,5.45,0.773,5.17,0.832,4.27
CCTTACGGGTCAATCCAGGTTATAGCATCGGAGT,5.24,6.46,0.547,4.05,0.285,4.76,3.53,3.75,1.26,2.54,3.11,3.6,0.439,-0.233,1.18,5.42,0.705,3.74,0.489,3.44
TCTTGAAGATCAACAGGAGGTTAAGAAAGATCGA,0.539,1.27,0.226,1.15,-0.64,1.41,-0.0399,1.64,2.92,2.51,1.18,0.0291,0.0497,0.387,0.165,0.962,-0.127,1.25,0.0716,0.816
CGAACTAGGTCAAGTACAGTGAATCTCCGCACGC,4.5,2.83,0.474,2.32,0.607,4.85,7.57,6.29,4.41,5.92,8.4,8.26,1.96,1.97,2.76,1.8,0.0981,2.37,0.517,4.19
